Compound activity as filed in PubChem BioAssay.
Most compounds without a hit are left out; they make up all but 4.7% or so of the library.
ALR H2O2 inh – human ALR oxidase inhibition via reduced H2O2; purified ALR, DTT oxidation, H2O2 HRP-luminol luminescence; inhibition, % (test concentration not listed); P55789; actives 3.8% (n = 290,000);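 active = mean replicate inhibition above about 79%, with every replicate also reaching it, limit read from the data; inconclusive = only one of the two criteria met; inactive = mean below limit and not every replicate reaching it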
eIF4H FP inh – inhibitors of RNA binding by human eIF4H. Q15056. eIF4H fluorescence polarization binding assay. inhibition, % at 35 µM. actives 0.94% (n = 290,000). AID 2012;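 also: calls also rest on retests at 20 µM and on dose response follow-up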
PABP polyA inh – blocks human PABP binding to poly(A) RNA. fluorescence polarization. inhibition, % at 35 µM. actives 1% (n = 290,000). AID 2014;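 also: calls also rest on retests at 20 µM and on dose response follow-up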
Target sequence (P11940 whole entry, looked up): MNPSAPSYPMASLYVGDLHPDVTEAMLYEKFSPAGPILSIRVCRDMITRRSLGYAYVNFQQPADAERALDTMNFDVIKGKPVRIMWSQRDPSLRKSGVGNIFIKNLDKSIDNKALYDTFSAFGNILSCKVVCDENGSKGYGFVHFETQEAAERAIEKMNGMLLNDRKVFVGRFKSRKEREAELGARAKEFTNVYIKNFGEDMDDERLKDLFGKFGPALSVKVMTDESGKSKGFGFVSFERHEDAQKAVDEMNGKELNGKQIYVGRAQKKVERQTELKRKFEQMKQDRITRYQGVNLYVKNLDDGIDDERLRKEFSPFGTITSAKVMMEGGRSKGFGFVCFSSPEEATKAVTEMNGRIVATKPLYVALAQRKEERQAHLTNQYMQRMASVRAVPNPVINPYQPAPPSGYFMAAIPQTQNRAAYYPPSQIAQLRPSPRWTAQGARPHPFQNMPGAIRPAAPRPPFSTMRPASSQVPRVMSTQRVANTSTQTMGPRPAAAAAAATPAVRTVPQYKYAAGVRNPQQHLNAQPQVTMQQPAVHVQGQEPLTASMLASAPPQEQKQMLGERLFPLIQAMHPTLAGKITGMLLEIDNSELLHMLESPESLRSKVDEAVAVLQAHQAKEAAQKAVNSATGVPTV
PABP1 MLLE inh – blocks PAM2 peptide binding to the PABP1 MLLE domain. P11940. actives 0.36% (n = 360,000). inhibition, % at 20 µM. GST-MLLE / FITC-PAM2 fluorescence polarization; in the data active = inhibition above about 35%, passing the limit was not always enough;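 also: plate controls were DMSO wells with GST-MLLE for no effect and wells lacking GST-MLLE protein for full effect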
SUMO HTRF inh – inhibitors of human SUMOylation (UBC9). AID 2006. P63279. inhibition, % at 35 µM. actives 0.36% (n = 290,000). HTRF SUMOylation assay, SAE1/SAE2 + UBC9, in vitro; in the data active = inhibition above about 50%, passing the limit was not always enough; inconclusive = no clear call, values can overlap the other calls
Efflux pump mplx – inhibitors of Candida antifungal efflux pumps expressed in yeast | S. cerevisiae Candida pump triplex, Nile Red efflux | inhibition, % at 10 µM | actives 0.44% (n = 330,000);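 active = plate passing quality check with inhibition over a set limit, or well fluorescence over plate mean plus 4 SD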;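 also: Nile Red retained in pooled yeast measured as flow cytometry median fluorescence; 0% = buffer negative control and 100% = Enniatin B positive control; higher means more Nile Red kept so more efflux inhibition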
* hit, by the source's call; u = inconclusive; x = not tested or not shown. Unless noted, no rule for the calls is given here.

SMILES | ALR H2O2 inh | eIF4H FP inh | PABP polyA inh | PABP1 MLLE inh | SUMO HTRF inh | Efflux pump mplx
Cc1cc(C)cc(C(=O)NC(CC(N)=O)c2ccc(N3CCN(C)CC3)c([N+](=O)[O-])c2)c1 (stereo not given) | -8 | -9 | -5 | 6 | 6 | 0
CCN1CCc2nc3sc(C(=O)N4CCc5ccccc5C4)c(N)c3cc2C1 | x | 98* | 89* | -27 | 11 | 0
O=C(Nc1ccc(O)cc1)/C(=C\c1cccs1)NC(=O)c1ccccc1 | 100* | 10 | 4 | -3 | 13 | 0
O=C(O[C@@H]1OC2COC(=O)c3cc(O)c(O)c(O)c3-c3c(cc(O)c(O)c3O)C(=O)O[C@@H]([C@H]1O)[C@@H]2O)c1cc(O)c(O)c(O)c1 | 99* | 105 | -8 | 29 | 89* | 0
O=C(NC1CCCC1)C1CCN(C(=O)c2cccc(Cl)c2)CC1 | -5 | -8 | 3 | 0 | 19 | 0
O=C(CNC(=O)Cc1ccccc1)N=Nc1c(O)[nH]c2ccccc12 | 0 | 3 | 6 | 6 | 0 | 0
COc1cccc(COc2cc3ccccc3nc2C)c1 | -1 | 2 | 2 | 10 | 4 | 0
COC(=O)c1cc(NC(=O)CSc2nc(C)cc(=O)[nH]2)cc(C(=O)OC)c1 | 60 | 11 | 16 | 10 | 9 | 0
Nc1c(C(=O)NCc2ccco2)c2nc3ccccc3nc2n1CCc1ccc(F)cc1 | -24 | -2 | 11 | -36 | 100* | 0
COc1cc(/C=N/n2c(-c3n[nH]c4c3CCC4)n[nH]c2=S)ccc1O | 99* | -2 | 2 | -10 | 7 | 0
Cc1ccc(C(=O)N2CCN=C2SCc2ccc([N+](=O)[O-])cc2)cc1 | 99* | -2 | 19 | 10 | 6 | 0
COc1ccc(N2C(=O)CSC2c2ccc(F)c(F)c2)cc1 (stereo not given) | x | 8 | 4 | 10 | -8 | 0
Cc1[nH]nc(N=Cc2c(O)n(C)c(=O)n(C)c2=O)c1-c1ccccc1 | -1 | -4 | -6 | x | 16 | 0
OCc1nc2nc(Cl)c(Cl)nc2[nH]1 | 17 | 52* | 13* | 10 | 12 | 0
COc1cccc(C(=O)NCC2CCCN(C(=O)Cc3cccc(C)c3)C2)c1OC (stereo not given) | x | x | x | -16 | x | x
COc1cc(CNc2ccc(O)cc2)cc(Br)c1OCc1ccccc1F | x | 24 | -13 | 1 | 91* | 0
Cc1ccc(C)c(NC(=O)COC(=O)c2ccc3c(c2)OCO3)c1 | -8 | 14* | 71* | 4 | 15 | 0
Cc1ccc2oc(C(=O)Nc3ccc(S(=O)(=O)Nc4onc(C)c4C)cc3)c(C)c2c1 | 98* | -1 | -2 | 5 | 18 | 0
Nc1ccccc1Nc1ccc([N+](=O)[O-])cc1[N+](=O)[O-] | x | 6 | 9 | 12 | 18 | 0
S=C(NCC1CCCO1)Nc1ccc(Nc2ccccc2)cc1 (stereo not given) | 99* | -4 | 1 | -40 | -13 | 1
O=c1cc(CSc2nc3ccccc3[nH]2)c2ccccc2[nH]1 | 91* | -4 | -7 | -9 | 13 | 0
CCOP(=O)(OCC)C(Nc1ccccc1)c1ccc2c(c1)OCO2 (stereo not given) | 40 | x | x | -6 | x | 0
NC(=O)N/N=C/c1sc(N2CCCCC2)nc1-c1cccs1 | 97* | x | x | -26 | x | 0
Cc1c(O)nc(SCC(=O)Nc2ccc3c4c(cccc24)CC3)n(-c2ccc(F)cc2)c1=O | x | 39 | -1 | 40* | -2 | 0
O=S1(=O)C[C@@H](O)[C@@H](Nc2ccc(Cl)cc2)C1 | 98* | -7 | -3 | -11 | 15 | 0
SMILES | ALR H2O2 inh | eIF4H FP inh | PABP polyA inh | PABP1 MLLE inh | SUMO HTRF inh | Efflux pump mplx
N#CC1(Nc2ccc(C(=O)O)cc2)CCCC1 | x | x | x | -3 | x | x
COc1ccc(CCNC(=O)CSC(=O)c2ccccc2)cc1OC | 99* | 4 | 2 | 18 | -5 | 0
COc1ccccc1CNc1ccc(N2CCOCC2)c(C(=O)O)c1 | 99* | -11 | -6 | 11 | 6 | 0
COc1cccc(/C=C2\SC(=O)N(CC(=O)NC3CCS(=O)(=O)C3)C2=O)c1 (stereo not given) | 4 | -7 | -10 | 17 | 15 | 0
Cc1ccccc1CC(=O)Nc1sc(C(C)C)cc1C(=O)N1CCOCC1 | 24 | -3 | 6 | 4 | 8 | 0
Cc1cccc(N2CSC3=C(C#N)C(c4ccc(C)o4)CC(=O)N3C2)c1 (stereo not given) | 99* | 98* | 118* | x | 78* | 0
Cn1nnc(NC(=O)/C=C/c2ccco2)n1 | 0 | 9 | 23 | 2 | 20 | 0
CC(C)C(c1nnnn1Cc1ccccc1)N(CCCO)Cc1cc2cc3c(cc2[nH]c1=O)OCO3 (stereo not given) | -14 | 111* | 94* | 28 | 28 | 0
Cc1cc(C(=O)Nc2ccc(S(=O)(=O)Nc3onc(C)c3C)cc2)c(C)o1 | 84* | -9 | 6 | 5 | 0 | 0
Cc1cc(C(=O)OCC(=O)c2ccc(Br)s2)no1 | 4 | 6 | 4 | -6 | 4 | 0
CCN1C/C(=C/c2sccc2C)c2nc3ccccc3c(C(=O)O)c2C1 | 0 | 72* | 83* | 17 | 20 | 0
CC(=O)/C(N)=N/Nc1cccc(Cl)c1 | 99* | -2 | 2 | -18 | 6 | 0
C=CCOc1ccc(CNc2ccc3[nH]c(=O)[nH]c3c2)cc1OCC | 98* | 5 | -9 | 19 | 9 | 0
Cc1ccc(S(=O)(=O)N2CCOCC2)cc1NC(=O)COC(=O)CCC(=O)c1ccc(F)cc1 | x | x | x | -9 | x | x
Cc1oc(-c2ccccc2Cl)nc1CSCC(=O)NC1CC1 | 98* | 3 | -2 | 20 | 34 | 0
Cc1c(C(=O)NCCNc2ncc(C(F)(F)F)cc2Cl)cccc1[N+](=O)[O-] | x | -7 | 1 | 0 | -8 | 0
CCCCOc1ccc(CC(=O)NO)cc1 | 91* | -12 | -6 | -2 | 1 | 0
CC(C)C(=O)Nc1nnc(NC(=S)Nc2ccccc2)s1 | 82* | -12 | -5 | 15 | -2 | 0
COc1cccc(NC(=O)/C=C/c2ccco2)c1 | 17 | -3 | -18 | -9 | 11 | -1
CC(=O)N(C)c1ccc(NC(=O)N2CCOCC2)cc1 | -6 | 10 | 6 | -10 | -2 | 0
C=CCc1cccc2cc(C(=O)Nc3ccc(S(=O)(=O)Nc4nnc(CC)s4)cc3)c(=O)oc12 | 36 | 67* | 8.6* | 16 | 22 | 0
Cc1coc2cc3oc(=O)c(Cc4ccccc4)c(C)c3cc12 | -5 | -4 | -7 | 6 | 4 | 0
CN(C)c1ccc(N=C/C=C2\N(C)c3ccccc3C2(C)C)cc1 | 99* | -13 | -4 | -28 | 12 | 0
C#CCOC(=O)c1ccccc1C(=O)n1nnc2ccccc21 | 97* | -8 | 1 | 2 | 13 | 0
CN(C)C(=O)c1ccc(NC(=O)c2ccccc2Sc2ccccc2C#N)cc1 | 6 | -6 | -1 | 7 | -4 | 0
O=S(=O)(c1ccc(=S)[nH]c1)N1CCCC1 | 32 | x | x | 30 | x | 0
Nc1nc(-c2cccc(F)c2)cs1 | 14 | -14 | -8 | 39* | 4 | 0
